Drawing on PubChem BioAssay (EPA / NIEHS), this text covers AC50 and outcome for five compounds.

Values joined by “and” are separate entries in the source; they are usually repeats but may differ in a detail not shown here. Identical values can stand only once. Where a structure was tested more than once in an assay, its records may differ in their call. Active and inactive are the calls of the source. The calls were made as follows: active = hit-call score of the fitted dose curve at least 0.9, where 1 is the maximum; inactive = score below 0.9.

Read-out in experiment [1]: Macrophage colony-stimulating factor (MCSF), CSF1 (gene 1435)
In words: BSK_hDFCGF_MCSF: BioMAP Diversity Plus: hDFCGF Assay for Macrophage colony-stimulating factor (MCSF) Biomarker Activity (AID 2283060). Conditions: primary human foreskin fibroblasts; actives raise or lower the signal. The essentials:
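Primary human foreskin fibroblasts dosed with chemical; 24 h later, M-CSF quantified by ELISA; curves fitted in both directions vs DMSO negative control.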

The nature of experiment [2]: BSK_hDFCGF_SRB: Viability Assessment in the BioMAP Diversity Plus: hDFCGF Assay (AID 2283061).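 Also: cells exposed to compound for 24 h before the read.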 Particulars: primary human foreskin fibroblasts. The method, boiled down:
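Readout is SRB absorbance at 560 nm, reflecting total protein in parallel cultures of human foreskin fibroblasts harvested 24 h after chemical dosing. Activity was fitted bidirectionally relative to DMSO.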

Read-out in experiment [3]: TIMP metallopeptidase inhibitor 1 (TIMP1), TIMP1 (gene 7076)
Kind of experiment: BSK_hDFCGF_TIMP1: BioMAP Diversity Plus: hDFCGF Assay for TIMP metallopeptidase inhibitor 1 (TIMP1) Biomarker Activity (AID 2283062). Conditions: primary human foreskin fibroblasts; actives raise or lower the signal. The essentials: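 Human skin fibroblasts (primary), hDFCGF system; compound exposure 24 h; TIMP-1 by ELISA; bidirectional fit vs DMSO negative control; overt cytotoxicity by SRB in parallel wells.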

Read-out in experiment [4]: Monokine induced gamma interferon (MIG), CXCL9 (gene 4283)
Kind of experiment: BSK_hDFCGF_MIG: BioMAP Diversity Plus: hDFCGF Assay for Monokine induced gamma interferon (MIG) Biomarker Activity (AID 2283063). Particulars: primary human foreskin fibroblasts; actives raise or lower the signal. The method, boiled down:
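Chemicals were added to primary human foreskin fibroblast cultures, which were sampled 24 h later. MIG levels were then quantified by ELISA and responses fitted in both directions relative to DMSO.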

Read-out in experiment [5]: Matrix Metallopeptidase 1 (MMP1), MMP1 (gene 4312)
Kind of experiment: BSK_hDFCGF_MMP1: BioMAP Diversity Plus: hDFCGF Assay for Matrix Metallopeptidase 1 (MMP1) Biomarker Activity (AID 2283064). Conditions: primary human foreskin fibroblasts; actives raise or lower the signal. The method, boiled down:
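Human foreskin fibroblasts exposed to chemical for 24 h; MMP1 detected by ELISA, with DMSO as baseline for bidirectional fitting.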

Read-out in experiment [6]: Vascular cell adhesion molecule 1 (VCAM1), VCAM1 (gene 7412)
In words: BSK_hDFCGF_VCAM1: BioMAP Diversity Plus: hDFCGF Assay for Vascular cell adhesion molecule 1 (VCAM1) Biomarker Activity (AID 2283065).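 As to AC50: VCAM-1 protein level quantified by ELISA after 24 h chemical exposure.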 Conditions: primary human foreskin fibroblasts; actives raise or lower the signal. The essentials: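 Human foreskin fibroblast primary cells, chemical exposure 24 h; VCAM-1 by ELISA; bidirectional fit, DMSO = negative control/baseline.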

Read-out in experiment [7]: Plasminogen activator inhibitor-1 (PAI1), SERPINE1 (gene 5054)
Kind of experiment: BSK_hDFCGF_PAI1: BioMAP Diversity Plus: hDFCGF Assay for Plasminogen activator inhibitor-1 (PAI1) Biomarker Activity (AID 2283066). Conditions: primary human foreskin fibroblasts; actives raise or lower the signal. The essentials: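 Fibroblasts from human foreskin were treated with test chemical. After 24 h, PAI-1 was measured by ELISA. Activity was fitted in both directions relative to DMSO.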

Read-out in experiment [8]: Intercellular Adhesion Molecule 1 (ICAM1), ICAM1 (gene 3383)
Kind of experiment: BSK_KF3CT_ICAM1: BioMAP Diversity Plus: KF3CT Assay for Intercellular Adhesion Molecule 1 (ICAM1) Biomarker Activity (AID 2283067). Particulars: primary human keratinocytes with fibroblasts; actives raise or lower the signal. The essentials: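 ICAM-1 levels are measured by ELISA 24 h after dosing a primary human co-culture of keratinocytes and foreskin fibroblasts. Activity in either direction is fitted relative to DMSO vehicle.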

Read-out in experiment [9]: Interferon-gamma inducible Protein 10 (IP10), CXCL10 (gene 3627)
In words: BSK_KF3CT_IP10: BioMAP Diversity Plus: KF3CT Assay for Interferon-gamma inducible Protein 10 (IP10) Biomarker Activity (AID 2283068). Conditions: primary human keratinocytes with fibroblasts; actives raise or lower the signal. The method, boiled down:
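ELISA read-out of IP-10 after 24 h chemical dosing of human skin primary co-culture (keratinocytes, foreskin fibroblasts). Gain or loss of signal relative to DMSO, bidirectional curve fit.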

Experiment [10] can be described thus: BSK_KF3CT_SRB: Viability Assessment in the BioMAP Diversity Plus: KF3CT Assay (AID 2283069).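 Also: read 24 h after compound addition; fitted for both signal gain and loss against DMSO baseline.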 Conditions: primary human keratinocytes with fibroblasts. The method, boiled down:
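Overt cytotoxicity is assessed as total protein by sulforhodamine B staining in parallel human skin co-cultures at 24 h after dosing. DMSO serves as negative control and baseline.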

Read-out in experiment [11]: Interleukin-1 alpha (IL1a), IL1A (gene 3552)
Kind of experiment: BSK_KF3CT_IL1a: BioMAP Diversity Plus: KF3CT Assay for Interleukin-1 alpha (IL1a) Biomarker Activity (AID 2283070). Conditions: primary human keratinocytes with fibroblasts; actives raise or lower the signal. The method, boiled down:
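Readout is IL-1a level by ELISA, compared bidirectionally with DMSO as baseline. Cells: human keratinocytes co-cultured with foreskin fibroblasts, harvested 24 h post-dose.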

Read-out in experiment [12]: TIMP metallopeptidase inhibitor 2 (TIMP2), TIMP2 (gene 7077)
In words: BSK_KF3CT_TIMP2: BioMAP Diversity Plus: KF3CT Assay for TIMP metallopeptidase inhibitor 2 (TIMP2) Biomarker Activity (AID 2283071). Conditions: primary human keratinocytes with fibroblasts; actives raise or lower the signal. The method, boiled down: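 Chemicals were dosed onto human skin primary co-cultures of keratinocytes and foreskin fibroblasts, and TIMP-2 was measured by ELISA after 24 hours. Activity in either direction was fitted relative to DMSO.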

Read-out in experiment [13]: C-C motif chemokine 2 (Homo sapiens) (UniProt P13500)
In words: BSK_KF3CT_MCP1: BioMAP Diversity Plus: KF3CT Assay for Monocyte Chemoattractant Protein 1 (MCP1/CCL2) Biomarker Activity (AID 2283073). Particulars: primary human keratinocytes with fibroblasts; actives raise or lower the signal. The method, boiled down: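 ELISA readout of MCP-1 after 24 h chemical dosing of a human skin primary co-culture of keratinocytes and foreskin fibroblasts. Activity was fitted in both directions against DMSO.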

Read-out in experiment [14]: urokinase plasminogen activator (uPA), PLAU (gene 5328)
In words: BSK_KF3CT_uPA: BioMAP Diversity Plus: KF3CT Assay for urokinase plasminogen activator (uPA) Biomarker Activity (AID 2283075). Particulars: primary human keratinocytes with fibroblasts; actives raise or lower the signal. The essentials: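 Values derive from bidirectional fitting against DMSO controls. Keratinocyte/foreskin fibroblast co-cultures received chemical; 24 h later uPA was detected by ELISA, with SRB total-protein staining in parallel wells for overt cytotoxicity.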

Read-out in experiment [15]: CD40, CD40 (gene 958)
In words: BSK_LPS_CD40: BioMAP Diversity Plus: LPS Assay for CD40 Biomarker Activity (AID 2283076). Conditions: primary human HUVEC with PBMC; actives raise or lower the signal. The method, boiled down: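 Cells were dosed, incubated 24 h, then assayed for CD40 by ELISA. Gain or loss of signal was analysed relative to DMSO controls. The culture paired human umbilical vein endothelium with peripheral blood mononuclear cells.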

Read-out in experiment [16]: E-selectin (Homo sapiens) (UniProt P16581)
Kind of experiment: BSK_LPS_Eselectin: BioMAP Diversity Plus: LPS Assay for Eselectin Biomarker Activity (AID 2283077). Particulars: primary human HUVEC with PBMC; actives raise or lower the signal. The method, boiled down:
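Primary human vascular co-culture (endothelium plus PBMC) was dosed with chemical, then E-selectin quantified by ELISA at 24 h. Endpoint values derive from bidirectional curve fitting relative to DMSO.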

Read-out in experiment [17]: Interleukin-8 (IL8), CXCL8 (gene 3576)
Kind of experiment: BSK_LPS_IL8: BioMAP Diversity Plus: LPS Assay for Interleukin-8 (IL8) Biomarker Activity (AID 2283078). Conditions: primary human HUVEC with PBMC; actives raise or lower the signal. The method, boiled down: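 Readout is IL-8 by ELISA, taken 24 h after compounds were added to LPS-stimulated endothelial/PBMC co-cultures. Both increases and decreases relative to DMSO control were scored through bidirectional fitting.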

A short description of experiment [18]: BSK_LPS_SRB: Viability Assessment in the BioMAP Diversity Plus: LPS Assay (AID 2283079).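 Also: total protein by sulforhodamine B absorbance as a cytotoxicity measure; measured one day after compound addition; fitted in both directions against DMSO so loss or gain of signal counts.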 Conditions: primary human HUVEC with PBMC. The essentials:
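Readout is SRB absorbance at 560 nm (0.1% stain, TCA-fixed parallel cultures) as a total-protein cytotoxicity measure. Cells: primary human umbilical vein endothelium plus peripheral blood mononuclear cells, 24 h after chemical exposure; DMSO served as baseline.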

Read-out in experiment [19]: Transforming growth factor beta 1 (TGFb1), TGFB1 (gene 7040)
In words: BSK_KF3CT_TGFb1: BioMAP Diversity Plus: KF3CT Assay for Transforming growth factor beta 1 (TGFb1) Biomarker Activity (AID 2283072). Conditions: primary human keratinocytes with fibroblasts; actives raise or lower the signal. The method, boiled down: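 KF3CT co-culture (keratinocytes + fibroblasts), 24 h exposure → TGF-b1 ELISA → bidirectional fit, DMSO = baseline. Parallel SRB total-protein staining (0.1% SRB, 10% TCA fixation, 560 nm) for cytotoxicity.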

Read-out in experiment [20]: Matrix Metallopeptidase 9 (MMP9), MMP9 (gene 4318)
In words: BSK_KF3CT_MMP9: BioMAP Diversity Plus: KF3CT Assay for Matrix Metallopeptidase 9 (MMP9) Biomarker Activity (AID 2283074). Particulars: primary human keratinocytes with fibroblasts; actives raise or lower the signal. The method, boiled down:
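Values come from bidirectional fitting relative to DMSO of MMP-9 levels, which were measured by ELISA. Measurements were taken 24 h after chemical dosing of a keratinocyte and foreskin fibroblast co-culture.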

E-selectin (Homo sapiens), sequence (P16581 whole entry, looked up): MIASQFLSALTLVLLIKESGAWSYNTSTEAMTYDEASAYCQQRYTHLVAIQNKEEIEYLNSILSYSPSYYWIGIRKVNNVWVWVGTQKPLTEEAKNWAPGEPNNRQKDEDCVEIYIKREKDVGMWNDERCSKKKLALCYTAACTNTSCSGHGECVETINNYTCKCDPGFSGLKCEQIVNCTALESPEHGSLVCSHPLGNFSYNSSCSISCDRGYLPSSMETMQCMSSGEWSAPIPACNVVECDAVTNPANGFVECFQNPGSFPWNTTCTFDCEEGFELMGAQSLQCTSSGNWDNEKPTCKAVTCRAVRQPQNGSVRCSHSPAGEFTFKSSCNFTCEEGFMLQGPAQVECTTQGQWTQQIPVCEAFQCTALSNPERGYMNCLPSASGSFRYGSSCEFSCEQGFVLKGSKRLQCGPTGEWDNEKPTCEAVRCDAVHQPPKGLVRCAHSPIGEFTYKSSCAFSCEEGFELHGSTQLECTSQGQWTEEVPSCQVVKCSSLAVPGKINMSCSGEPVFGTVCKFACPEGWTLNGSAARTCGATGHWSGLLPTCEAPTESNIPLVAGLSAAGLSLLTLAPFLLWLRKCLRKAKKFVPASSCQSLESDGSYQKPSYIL

As a reminder, the AC50 is the concentration giving half of the maximal activity seen. Turning to `O=C(O)C(F)(F)OC(F)(F)C(F)(F)OC(F)(F)C(F)(F)OC(F)(F)C(F)(F)C(F)(F)C(F)(F)F`, the AC50 was 11.6 µM (active) and 10.5 µM (active) in experiment [1]; 8.7 µM (active) and 8.8 µM (active) in experiment [2]; 10.6 µM (active) and 8.08 µM (active) in experiment [3]; 12.1 µM (active) and 10.3 µM (active) in experiment [4]; 7.6 µM (active) and 8.44 µM (active) in [5]; 7.84 µM (active) and 6.66 µM (active) in experiment [6]. The AC50 in experiment [7] was 11.4 µM (active); in [8] it was 20.7 µM (active) and 21.8 µM (active); in experiment [9], 7.51 µM (active) and 7.14 µM (active); in experiment [10], 8.04 µM (active); in experiment [11] it was 14.2 µM (active) and 11.1 µM (active); in experiment [12], 8.14 µM (active) and 7.33 µM (active). The AC50 is 8.05 µM (active) and 8.01 µM (active) in experiment [13]; 14.5 µM (active) and 15.7 µM (active) in experiment [14]; 30 µM (active) and 36.5 µM (active) in experiment [15]; 54.1 µM (active) and 50.8 µM (active) in experiment [16]; 47.5 µM (active) and 26 µM (active) in experiment [17]; 54.4 µM (active) and 50.9 µM (active) in [18]. Moreover, the result in experiment [10] was inactive.
Consider `O=C(CC(=O)C(F)(F)C(F)(F)C(F)(F)F)c1cccs1`, for which the result in experiment [1], in experiment [2], in [3], in experiment [4], in [5] and in experiment [6] was inactive. In addition, the outcome in [7], in experiment [8], in experiment [9], in experiment [10], in experiment [11] and in experiment [12] was inactive. Further, the outcome in experiment [13], in experiment [14], in experiment [15], in [16] and in [17] was inactive. Besides, the AC50 in experiment [4] is 7.78 µM (active); in experiment [5] it was 7.77 µM (active); in experiment [15], 22.9 µM (active); in experiment [18], 26.4 µM (active) and 37.3 µM (active).
Take `O=C(c1ccccc1)c1ccccc1`: the result in experiment [1], in [2], in experiment [3], in [4], in experiment [5] and in experiment [6] was inactive. For the same compound, the outcome in experiment [7], in [8], in [9], in experiment [10], in [11] and in experiment [12] was inactive. Besides, the result in experiment [19], in experiment [13], in experiment [14], in [15], in experiment [16] and in [17] was inactive. In addition, in experiment [18], the result was inactive.
In the case of `CC[N+](CC)(CC)Cc1ccccc1`, the result in experiment [1], in [2], in experiment [3], in [4], in experiment [5] and in experiment [6] was inactive. For the same compound, the result in experiment [7], in experiment [8], in [9], in [10], in [11] and in experiment [12] was inactive. Moreover, the result in experiment [19], in [13], in [20], in experiment [14], in [15] and in [16] was inactive. Also, the result in experiment [17] and in [18] was inactive.
As for `CCCCCc1ccc(O)cc1`, the AC50 was 25.5 µM (active) in [1]; 28.9 µM (active) in experiment [2]; 20 µM (active) in experiment [3]; 31.3 µM (active) in experiment [4]; 20 µM (active) in experiment [5]; 15.2 µM (active) in [6]. Moreover, the AC50 in experiment [7] is 28.5 µM (active); in experiment [8], 27.6 µM (active); in experiment [9] it was 29.2 µM (active); in [10], 12.4 µM (active); in [11], 20 µM (active); in [12] it was 10.4 µM (active). Further, the AC50 was 5.62 µM (active) in experiment [19]; 9.12 µM (active) in [13]; 14.8 µM (active) in experiment [14]; 29.5 µM (active) in experiment [15]; 31.4 µM (active) in experiment [16]; 36.1 µM (active) in [17]. The AC50 in [18] is 28.4 µM (active).
